Rows were chosen to be rich in hits. Some 4.2% of all compounds tested hit in one or more screens of this group.
GDH-TPI inh: inhibits GDH-TPI coupling enzymes, artifact for Mtb FBA screen; GDH-TPI coupled enzyme counterscreen, NADH absorbance; inhibition, % at 4.8 µM; actives 1.2% (n = 360,000)
CCHF vOTU inh-1: CCHFV vOTU protease inhibition; inhibition, % at 11.5 µM; actives 0.55% (n = 370,000); Pep-AMC fluorescence
FBA Mtb inh: inhibitors of M. tuberculosis fructose-bisphosphate aldolase. purified M. tuberculosis FBA, fluorescence read-out. inhibition, % at 1 µM. actives 2.3% (n = 360,000). AID 588726; in the data active = inhibition above about 27%
Target sequence (P9WQA3 whole entry, looked up): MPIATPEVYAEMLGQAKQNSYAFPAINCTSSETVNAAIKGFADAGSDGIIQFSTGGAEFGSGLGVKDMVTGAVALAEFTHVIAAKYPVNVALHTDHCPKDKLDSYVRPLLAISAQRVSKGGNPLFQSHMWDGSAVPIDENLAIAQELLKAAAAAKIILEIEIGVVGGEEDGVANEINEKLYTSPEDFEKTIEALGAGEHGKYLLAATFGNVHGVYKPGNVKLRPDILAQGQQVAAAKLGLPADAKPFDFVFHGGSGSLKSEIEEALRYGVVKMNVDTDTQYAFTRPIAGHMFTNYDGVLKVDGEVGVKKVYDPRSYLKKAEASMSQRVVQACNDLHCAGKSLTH
RecA intein inh: inhibitors of M. tuberculosis RecA intein splicing; P9WHJ3; cell-free RecA intein splicing, fluorescence; inhibition, % (concentration not given with the values); actives 0.75% (n = 290,000); in the data active = inhibition above about 30%
CCHF vOTU inh-2: CCHFV vOTU protease inhibition, confirmation; shares compounds with CCHF vOTU inh-1; Recombinant CCHFV vOTU, Pep-AMC fluorescence; inhibition, % at 11.5 µM; actives 17% (n = 1,900)
Hits are given with their value; n = inactive; x = no result shown; ! = a repeat was not active. Cut-off read from the data, not from the text of the source, unless noted: active = inhibition above about 30%; inactive = the rest.

SMILES | GDH-TPI inh | CCHF vOTU inh-1 | FBA Mtb inh | RecA intein inh | CCHF vOTU inh-2
COc1ccc(CN2CCNC(=O)C2CC(=O)N(C)C2CCCCC2)cc1OC (stereo not given) | n | n | n | x | x
CC1=NN(c2cccc(Cl)c2)C(=O)C1 | n | 44.5 | n | 94.4 | n
O=C(CSc1nnnn1C1CC1)N1CCN(c2ccccc2F)CC1 | n | 33.0 | n | x | n
CC(C)(C=O)C1=CC(=O)c2ccccc2C1=O | n | 79 | n | x | n
CC(CN1CCOCC1)OC(=O)c1cccc(Br)c1 (stereo not given) | n | n | n | n | x
CC(C)(C)OC(=O)NCCCC[C@H](NC(=O)c1[nH]cnc1C(=O)N[C@@H](Cc1ccccc1)C(=O)OCc1ccccc1)C(=O)OC(C)(C)C | n | 31.2 | n | x | n
COc1cc(/C=N/N=C2/NC(=O)C(CC(=O)O)S2)ccc1OCc1ccc(Cl)cc1 (stereo not given) | 50.6 | 34.1 | n | n | n
COc1ccc(/C=C/C(Cc2cccc(C(C)=O)c2)c2ccc(C)cc2)cc1 (stereo not given) | x | n | x | x | x
CCCCC[C@@H](C)N1C[C@H](COCc2ccccc2)Oc2cc(N3CC[C@@H](O)C3)ccc2S1(=O)=O | x | 41 | x | x | n
CN1CCN(CC(=O)n2c3c(c4ccccc42)CCCC3)CC1 | n | 45 | n | n | n
CC(C)(C)c1ccc(/C=N/Nc2nncn2N)cc1 | n | 89 | n | n | n
O=C1CSC(c2ccccc2)N1Cc1ccccn1 (stereo not given) | n | n | n | n | x
CC(Nc1cccc2ccccc12)C(=O)N/N=C/c1ccc([N+](=O)[O-])cc1 (stereo not given) | n | 104 | n | n | n
COc1ccccc1N1CCN(c2ccc(S(=O)(=O)N3CCN(C)CC3)cn2)CC1 | n | 33.0 | n | x | n
COc1ccc(CNC(=O)c2cnc3cc(C)ccn3c2=O)cc1 | n | n | n | n | x
O=C(NCC1CCCN1S(=O)(=O)c1cccs1)C(=O)Nc1ccc(F)cc1F (stereo not given) | n | n | n | n | x
COc1cc(O)c(NC(C)=O)c2nonc12 | n | 39.5 | n | n | n
COc1cc(C=c2c3ccccc3n3c2cc(-c2ccccc2)[n+]3C)cc(OC)c1OC | n | 85 | n | x | 69
CCOC(=O)Cc1cc(=O)n2[nH]c(-c3ccc(C)cc3)cc2n1 | n | n | n | n | x
CCCn1nc(C(=O)NNC(=O)C2CSC3(C)CCC(=O)N23)c2ccccc2c1=O (stereo not given) | n | n | n | n | x
Cc1cc(C)c(CN2CCN(CCCn3ccc(NC(=O)OCc4ccccc4)nc3=O)CC2)c(C)c1 | n | n | n | x | x
O=C1C(Cl)=C(NC(=O)c2ccccc2)C(=O)C(Cl)=C1NC(=O)c1ccccc1 | 34 | 97 | n | n | n
Cc1cc(C)cc(-n2c(=O)c3ccccc3n(CC(=O)NCC3CCCO3)c2=O)c1 (stereo not given) | n | n | n | x | x
Cc1ccc2nc(NC(=O)CSCC(=O)OCC(=O)c3ccccc3)sc2c1 | n | 35.5 | n | n | n
CN(C)c1ccc(C=c2c3cc([N+](=O)[O-])ccc3n3c2cc(-c2ccccc2)[n+]3C)cc1 | 42 | 40 | n | x | n
SMILES | GDH-TPI inh | CCHF vOTU inh-1 | FBA Mtb inh | RecA intein inh | CCHF vOTU inh-2
CCc1cc[n+](C2=C([O-])c3ccccc3C(=O)/C2=N\S(=O)(=O)c2cccs2)cc1 | n | 105 | n | n | 103
O=C1C(Cc2ccccc2)Nc2ncnc(N3CCOCC3)c2N1Cc1ccc(Cl)cc1 (stereo not given) | n | 31! | n | n | n
Cc1nc(NC(=O)c2ccco2)sc1C(=O)O | n | n | n | n | x
COc1ncnc2c1ncn2CC1COC(C)(C)O1 (stereo not given) | n | n | n | x | x
C=CCn1c(=O)c(CCC(=O)Nc2ccc(N3CCOCC3)cc2)nc2cc(C(F)(F)F)ccc21 | n | n | n | n | x
O=C(COC(=O)c1ncc(Cl)c(Cl)c1Cl)NC1CCCCCC1 | n | 40.7 | n | n | n
O=C1C(=Cc2cn(-c3ccccc3)nc2-c2ccc(OCc3ccc(Cl)cc3)cc2)SC(=S)N1CCS(=O)(=O)O | n | 34.3 | n | x | n
COc1ccccc1/C=C1\SC(=S)N(NS(=O)(=O)c2ccc(C)cc2)C1=O | n | 35.6 | n | n | n
O=C1CC(NS(=O)(=O)c2cccnc2)CN1c1cccc(F)c1 (stereo not given) | n | n | n | n | x
CCN(CC(=O)c1c(N)n(C)c(=O)n(C)c1=O)c1cccc2ccccc12 | n | 82.3 | n | n | n
CCOc1ccc(C(=O)N/N=C/c2ccc(SC)cc2)cc1 | n | n | n | n | x
Oc1ccc(NCc2cccc(OCc3ccccc3)c2)cc1 | n | 73 | n | n | n
C=CCn1c(SCC(=O)c2c(N)n(C)c(=O)n(C)c2=O)nnc1-c1ccoc1C | n | n | n | x | x
Cc1ccc(NC(=O)c2cc3ccccc3oc2=N)cc1 | n | n | n | n | x
COc1ccc(/C=C2\SC(=S)N(NS(=O)(=O)c3ccc(C)cc3)C2=O)c(OC)c1 | n | n | n | n | x
CC(C)C[C@H](NC(=O)c1nc[nH]c1C(=O)NCC(=O)OC(C)(C)C)C(=O)OCc1ccccc1 | n | 30.5 | n | n | n
CCc1nc2c(OCCC3CCCCC3)cccn2c1N(C)C(=O)c1ccccc1F | n | n | n | x | x
COc1cccc(/C=N/n2c(C3CCCCC3)n[nH]c2=S)c1O | n | n | n | n | x
CCCCCCCCN1C(=O)[C@@H](CC(=O)N2CCOCC2)C[C@@]2(C(=O)OC)C1=C[C@H](C(C)(C)C)O[C@@H]2C | x | 31 | x | x | n
Cc1ccc(S(=O)(=O)Nc2ccccc2-c2ccccc2NS(=O)(=O)c2ccc(C)cc2)cc1 | n | 30 | n | n | n
CCc1nc2c(OCC3CCCCC3)cccn2c1N(C)C(=O)c1ccccc1F | n | 31 | n | x | n
CCOc1ccccc1C(=O)NCC(=O)N1CCN(Cc2ccc3c(c2)OCO3)CC1 | n | x | n | x | x
COc1ccc(C2=NN(C(=O)CCCC(=O)O)C(c3cn(-c4ccccc4)nc3-c3ccccc3)C2)cc1 (stereo not given) | n | n | n | n | x
O=C1C(=O)N(CCO)C(c2ccccc2)/C1=C(\O)c1ccccc1 (stereo not given) | n | n | n | x | x
N#C/C(=C\Nc1ccc2c(c1)OCCO2)c1nc2ccccc2[nH]1 | n | 32.1 | n | n | n
SMILES | GDH-TPI inh | CCHF vOTU inh-1 | FBA Mtb inh | RecA intein inh | CCHF vOTU inh-2
CSc1n[nH]c2nc3c(c(=O)n12)C1(CCCC1)Cc1ccccc1-3 | n | n | n | n | x
CN(C)c1ccc(C(=O)NC2CCCCN(Cc3ccc(Cl)cc3)C2=O)cc1 (stereo not given) | x | n | x | x | x
CC[C@@H]1C=C(C(=O)O)[C@H](c2ccc(C)cc2)N1S(=O)(=O)c1ccc(C)cc1 | n | n | n | x | x
Cc1c(C(=O)O)cccc1-c1ccc(/C=N/Nc2ccc(Br)cc2)o1 | n | n | n | n | x
Cn1cc(/C=C2\SC(=S)N(NC(=O)c3ccccc3Cl)C2=O)c2ccccc21 | n | 31 | n | x | n
CCCCn1nc2cc(C(=O)NCC34CC5CC(CC(C5)C3)C4)ccc2c1OCC | n | n | n | n | x
O=c1cc(-c2ccc(O)c(-c3c(O)cc(O)c4c(=O)cc(-c5ccc(O)cc5)oc34)c2)oc2cc(O)cc(O)c12 | 33 | 30 | n | n | n
COc1ccccc1C(=O)COC(=O)/C(=C/c1ccccc1)NC(C)=O | n | n | n | n | x
